Assay outcomes: PubChem BioAssay, National Center for Advancing Translational Sciences (NCATS)
This is a sample that favours compounds with a hit; in the whole collection about 6.5% have one here.
Vaccinia mCherry: qHTS for Stage-Specific Inhibitors of Vaccinia Orthopoxvirus: mCherry Reporter Primary qHTS. Potency, µM (top dose mostly 36.5 µM), most hits filed as inhibitors. Vaccinia virus mCherry reporter infection, fluorescence. actives 0.63% (n = 310,000); calls by dose curve; tested in A549 cells; also: nearly all actives have a fitted effect of over 35% in size
Marburg entry inh: qHTS for inhibitors of binding or entry into cells for Marburg Virus. Marburg virus pseudotyped entry inhibition, cell reporter. Potency, µM (titrated, usually from 37.8 µM), actives largely listed as inhibitors. actives 1.8% (n = 300,000); calls by dose curve; tested in HEK293 cells
LASV entry inh: qHTS for Inhibitors of binding or entry into cells for Lassa Virus; actives 1.2% (n = 300,000); Lassa virus pseudotype entry inhibition, cell reporter; Potency, µM (highest dose often 37.9 µM), most hits filed as inhibitors; calls by dose curve; tested in HEK293 cells; also: nearly all actives have a fitted effect of over 50% in size
HCMV antiviral: qHTS Assay for inhibitors of the human cytomegalovirus (HCMV); HFF cells, HCMV-luciferase reporter, 72 h; active compounds read low; activity change, negative = inhibition, % at 57.5 µM; actives 4.5% (n = 410,000); in the data active = activity change below about -60%; inconclusive = no clear call, values can overlap the other calls; inactive = above about -39%
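Compounds were evaluated in HFFs infected with an HCMV luciferase reporter virus (MOI 1 PFU/cell). Luciferase in lysates collected 72 h post infection served as the replication measure.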
Vaccinia Venus: qHTS for Stage-Specific Inhibitors of Vaccinia Orthopoxvirus: Venus Reporter Primary qHTS. AID 720580, 2013. Vaccinia virus Venus reporter expression, fluorescence. actives 0.46% (n = 330,000). Potency, µM (top dose mostly 36.5 µM), usual class: inhibitors; calls by dose curve; tested in A549 cells; also: nearly all actives have a fitted effect of over 30% in size
FMDV inh: High Throughput Screening for Foot and Mouth Disease Virus Antivirals; FMDV antiviral cell-based qHTS; Potency, µM (top dose mostly 57.9 µM), usual class: inhibitors; actives 1.2% (n = 410,000); calls by dose curve; tested in HEK293T cells; also: read-out not given here; nearly all actives have a fitted effect of over 45% in size
Numbers stand for hits; i = inactive; ? = inconclusive; nt = no result shown; [ ] = another dose, or the depositor's remark.

SMILES	Vaccinia mCherry	Marburg entry inh	LASV entry inh	HCMV antiviral	Vaccinia Venus	FMDV inh
CC(=O)N1CCN(c2nc3c(F)cc(F)cc3s2)CC1	i[7.34 µM]	nt	i	i	i[7.34 µM]	i
Oc1ccc(O)c2c1C1(Cl)C(Cl)=C(Cl)C2(Cl)C1(Cl)Cl	?	?	i	-64	i	?
CC(=O)Nc1ccc(S(=O)(=O)N(Cc2ccccc2)Cc2ccccc2)cc1	i	nt	?	-61	i	i
Clc1ccc(-c2nc(-c3ccccn3)no2)cc1Cl	i	2.9µM	?	i	i	nt
CCC(=O)N1c2ccc(S(=O)(=O)NCc3ccc(F)cc3)cc2CC1C (stereo unspecified)	i	i	i	i	i	i
O=C(CCNS(=O)(=O)c1ccc(Cl)cc1)N1CCCC1	i	i	?	-71	i	i
CCCn1c(SCC(=O)NC2CCCCC2)nnc1-c1cccnc1	i	i	i	-65.4	i	i
CCC(=O)N1CCc2cc(Br)cc(S(=O)(=O)CCC(=O)N3CCN(c4ccccc4OC)CC3)c21	i	i	i	i	i	i
CN(C)c1ccc(/C=N/NC(=O)COc2ccccc2)cc1	i	i	?	i	i	i
CC1=C(C(=O)Nc2ccccc2)C2(CCCCC2)C(C#N)=C(SCC(N)=O)N1	i	i	i	i	i	i
COc1ccc(Nc2c3ccccc3nc3ccccc23)cc1	?	?	?	-101.8	?	?
CCC(C)NC(=O)CSc1nc2cc3c(cc2c(=O)n1CCCC(=O)NCCc1ccc(OC)c(OC)c1)OCO3 (stereo unspecified)	i	nt	?	i	i	i
Cc1ccc(S(=O)(=O)N2CCCCC2)cc1NC(=O)CSc1ncnc2ccccc12	11.2µM	?	?	-70.9	?	i
CCCC[n+]1c(/C=C/c2c(OC)cc(OC)cc2OC)ccc2ccccc21	10µM	nt	nt	nt	i	nt
COc1cccc(C(O)c2nc(/C=C/c3ccc(C(F)(F)F)cc3)cs2)c1 (stereo unspecified)	i	nt	nt	-62	i	i
COC(=O)[C@@H]1CC[C@H](C)[C@@H](c2ccc(C)cc2)N1C(=O)c1ccc(/C=N/OC[C@H]2O[C@H](c3ccccc3)C=C[C@@H]2Oc2ccc(OC)cc2)cc1	nt	i	nt	nt	nt	nt
Cc1ccc(OCC(=O)Nc2cccnc2Cl)cc1C	i	i	i	-61	i	i
COc1ccc(C(=O)NCc2nnc(SCC(=O)Nc3ccc(F)cc3)n2-c2ccccc2)cc1	i	i	?	i	i	i
CN(C)c1ccc(/C=C/c2ccnc3ccccc23)c(F)c1	i	nt	nt	nt	i	nt
CCOC(=O)c1c(Oc2ccc(C(C)=O)cc2)nnc(-c2ccccc2)c1-c1ccccc1	i	?	i	i	i	?
O=C(NCc1ccccc1Cl)C(=O)NCC(c1ccco1)S(=O)(=O)c1cccs1 (stereo unspecified)	i	nt	i	i	i	i
O=C1CCC[C@H]2[C@@H](Cc3ccccc3)[C@@H](NS(=O)(=O)c3ccc(F)cc3)CC[C@]23CCCN13	nt	nt	nt	i	nt	nt
O=C(N/N=C/c1ccc[nH]1)c1cc2ccccc2cc1O	i	i	i	-99.2	i	i
N=c1n(Cc2ccc(Cl)cc2)c2ccccc2n1CC(O)COc1ccccc1 (stereo unspecified)	28µM	?	?	-102	?	?
COc1ccccc1NC1=CC(=O)CC(c2ccccc2)C1 (stereo unspecified)	i	i	7.3µM	i	i	i
SMILES	Vaccinia mCherry	Marburg entry inh	LASV entry inh	HCMV antiviral	Vaccinia Venus	FMDV inh
Cc1ccc(Cn2nc(C)c(NC(=O)c3cc(-c4ccc5c(c4)OCO5)on3)c2C)cc1	?	?	i	-60	?	i
COc1ccc(NC(=S)N2CCCN(Cc3cccc(Cl)c3)C2)cc1	i	?	?	i	i	i
CCOC(=O)C1(Cc2ccccc2C(F)(F)F)CCN(C2CCCC2)CC1	i	7.94µM	?	i	i	i
c1cc2c3c(c1)CCCN3CCC2	i	nt	nt	nt	i	nt
COc1ccccc1NS(=O)(=O)c1cccc(NC(=O)NCCCl)c1	i	nt	nt	i	i	i
Clc1cccc2c1Sc1ccccc1CC2N1CCNCC1 (stereo unspecified)	?	?	5.2µM	?	?	i
Cc1ccc(C(=O)N(CCCN(C)C)c2nc3ccc(Cl)cc3s2)cc1C	i	8.91µM	?	i	i	?
Cc1nc(C)c(C(=O)NN=Cc2ccc(N(CCCl)CCCl)cc2)s1	i	?	7.1µM	i	i	i
CCOc1ccccc1C(=O)Nc1ccc2nc(N(CC)CC)cc(C)c2c1	i	?	i	i	i	i
CC1N=C2C(=O)OC3C=CC=CC3=C2N1c1ccccc1 (stereo unspecified)	nt	i	nt	nt	nt	nt
COc1ccc(C)cc1Nc1n[n+](-c2ccccc2)c(-c2ccc(OC)c(OC)c2OC)s1	?	nt	nt	?	i	?
COc1cccc(CN2C(=O)c3ccccc3Sc3ccc(C(=O)OCc4ccco4)cc32)c1	i	nt	i	i	i	i
CCCCn1c(O)c(/C(CC)=N/N2CCCCC2c2cccnc2)c(=O)[nH]c1=S (stereo unspecified)	i	?	?	-63	i	i
Cc1nc(N/N=C/c2cccc([N+](=O)[O-])c2)cc(N2CCCCC2)n1	i	nt	nt	i	i	i
CSc1nc(Cl)cc(=O)[nH]1	i	nt	nt	i	i	i
COCCSc1nnc(NC(=O)CCS(=O)(=O)c2ccccc2)s1	?	11.2µM	i	i	i	i
COc1cccc(CO[C@H]2C=C[C@@H](c3ccccc3)O[C@H]2CO)c1	nt	i	nt	nt	nt	nt
CCCCCn1c(=O)c(C(=O)Nc2ccccc2S(N)(=O)=O)c(O)c2ccccc21	i	?	?	-101	?	i
Cc1cccnc1NC(=S)NC(=O)/C=C/c1ccccc1	i	?	i	i	i	i
COc1ccccc1NC(=O)NCC(=O)Nc1ccc(F)c(F)c1	i	i	i	i	i	i
COc1cccc2sc(Nc3nnc(-c4ccccc4Cl)o3)nc12	?	?	?	-60.2	i	i
CN(C)c1ccc(NC(=O)CSc2nc(N)c(C(=O)Nc3ccc(N(C)C)cc3)s2)cc1	3.98µM	?	?	?	3.98µM	?
CC(C(=O)c1ccc(-c2ccccc2)cc1)[n+]1ccccc1 (stereo unspecified)	i	10µM	?	-97	i	i
O=C(Nc1ccc(Br)cc1F)c1ccc2c(c1)OCCO2	i	6.3µM	?	i	i	i
CN[C@H]1C[C@H]2c3[nH]c4ccc(-c5ccc(OC)cc5)cc4c3CCN2C(=O)[C@H]1[C@H](C)O	?	nt	nt	-103	13µM	?
SMILES	Vaccinia mCherry	Marburg entry inh	LASV entry inh	HCMV antiviral	Vaccinia Venus	FMDV inh
COc1cccc(CNC(=O)CSc2ncc(S(=O)(=O)c3ccc(C)c(Cl)c3)c(=O)[nH]2)c1	i	nt	?	i	i	i
O=c1cc(-c2ccccc2)nc(Sc2ccc([N+](=O)[O-])cc2[N+](=O)[O-])[nH]1	i	i	i	i	i	15.8µM
C=CCN1C(=O)c2ccc(C(=O)N3CCN(S(=O)(=O)c4cccc(Cl)c4)CC3)cc2C1=O	i	i	i	-76	i	i
COc1ccc(C2CC(C(F)(F)F)n3nc(C(=O)NCc4c(C)nn(C)c4C)c(Cl)c3N2)cc1 (stereo unspecified)	?	10µM	i	-86	?	nt
CCOCCCNC(=O)c1ccc(-n2c(-c3ccccc3)cc3c2CCC(C)C3)cc1 (stereo unspecified)	i	nt	i	-93	i	i
CCN1/C(=C/C=C/c2sc3ccccc3[n+]2CC)Sc2ccccc21	i	nt	nt	nt	i	14µM
